# The list is not random: actives were taken first. Their share in the collection is about 7.4%.
# FLuc counter – firefly luciferase modulation, counter-screen for miR-21 project; P08659; purified FLuc, Km substrates, luminescence inhibition; Potency, µM (doses to about 57.5 µM), inactives show top-dose activity change, negative = inhibition, most hits filed as inhibitors; 6.9% of 360,000 active;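 note: plate controls were vehicle for no effect and reference inhibitor for full effect; nearly all actives have a fitted effect of over 55% in size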
# Target sequence (P08659 whole entry, looked up): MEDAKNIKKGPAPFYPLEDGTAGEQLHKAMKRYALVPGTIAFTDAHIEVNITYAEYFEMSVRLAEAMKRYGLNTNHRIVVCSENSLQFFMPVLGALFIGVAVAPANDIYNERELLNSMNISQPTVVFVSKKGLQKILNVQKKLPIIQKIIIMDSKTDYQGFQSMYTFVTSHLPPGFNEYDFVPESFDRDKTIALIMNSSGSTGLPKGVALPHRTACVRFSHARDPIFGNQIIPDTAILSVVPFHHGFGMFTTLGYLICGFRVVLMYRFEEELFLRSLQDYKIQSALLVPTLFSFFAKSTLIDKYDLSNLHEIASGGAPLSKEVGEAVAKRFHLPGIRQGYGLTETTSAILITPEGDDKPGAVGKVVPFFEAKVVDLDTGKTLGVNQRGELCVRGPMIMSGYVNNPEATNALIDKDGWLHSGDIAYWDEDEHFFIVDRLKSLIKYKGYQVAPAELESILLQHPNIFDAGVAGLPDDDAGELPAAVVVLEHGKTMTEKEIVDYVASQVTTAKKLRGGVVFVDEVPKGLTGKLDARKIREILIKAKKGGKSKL
#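 Purified P. pyralis luciferase, 10 nM final, with Km-level 10 uM D-luciferin and 10 uM ATP in 50 mM Tris acetate pH 7.5, 10 mM Mg acetate, 0.01% Tween-20, 0.05% BSA; 6-point qHTS titration about 60 µM downward; luminescence read.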
# Rab9 prom act – Rab9 promoter activation; Potency, µM (doses to about 9.22 µM), without a hit: at the top dose activation, negative = inhibition, usual class: activators; Huh7 Rab9 promoter-luciferase reporter, luminescence, 24 h; 2.8% of 320,000 active; AID 485297; note: % of control where 0% means no effect; nearly all actives have a fitted effect of over 60% in size
#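 Measured in stably transfected Huh7 cells bearing a Rab9 promoter–luciferase construct: 24 h compound treatment at 37 °C, followed by luminescence detection.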
# ELG1 genotox – inducers of genotoxicity in HEK293T ELG1-luciferase cells | Potency, µM (series often up to 46 µM), for the others: at the highest dose activity change, positive = activation, hits mostly activators | HEK293T ELG1-luciferase reporter, luminescence, 16 h | 1.3% of 330,000 active | AID 504466; note: % of control where 0% means no effect; nearly all actives have a fitted effect of over 60% in size
#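 ELG1-luciferase HEK293T cells, 2,000/well; compound pinned in; 16 hr, 37 °C, 5% CO2; ONE-Glo, 30 min RT; luminescence on CCD imager.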
# NPC1 promoter act – activators of NPC1 promoter; Huh7 NPC1 promoter luciferase reporter, 24 h; Potency, µM (highest dose often 9.22 µM), for the others: top-dose activation, actives largely listed as activators; 2.4% of 320,000 active; note: % of control where 0% means no effect; nearly all actives have a fitted effect of over 60% in size
#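 Luminescence from an NPC1 promoter-driven luciferase reporter in stably transfected Huh7 cells was measured after 24 h compound treatment at 37 °C, followed by 10 min ambient incubation with luciferase detection reagent.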
# SMN2 splice up – increases expression of the SMN2 splice variant. HEK293 SMN2-luciferase splicing reporter, luminescence, 30-36 h. Potency, µM (titrated, usually from 46.1 µM), without a hit: at the top dose activity change, positive = activation, hits mostly activators. 2.8% of 210,000 active. AID 1458; note: % of control where 0% means no effect; nearly all actives have a fitted effect of over 55% in size
#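 HEK293 cells carry an SMN2 minigene-luciferase reporter in which exon 7 inclusion puts luciferase in frame. Cells were seeded at 2000 cells/well, attached for 10-12 hours, then exposed to compounds for 30-36 hours at 37C before ONE-Glo luminescence.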
# * = called active by the depositor; ? = inconclusive; . = no result shown; [ ] = dose if it differs, or a comment. Calls come from the whole dose curve; as a rule, active = well fitted curve in the direction sought with a large enough effect; inconclusive = small, poorly fitted or top-dose-only effect, or another doubt; inactive = no such curve, though single readings can be large; an effect the other way counts as inactive or inconclusive. Potency is the fitted concentration of half-maximal effect.
SMILES,FLuc counter,Rab9 prom act,ELG1 genotox,NPC1 promoter act,SMN2 splice up
C/C(=N\NC(=O)c1nn(C)c(C)c1Br)c1cccc(NC(=O)c2ccc(F)cc2)c1,1.9µM*,?,8%,28%,?
CC1=C(C(=O)Nc2ccccc2)C(c2ccccn2)n2nc(SCc3ccccc3)nc2N1 (stereo not drawn),-6%,.,.,.,6%
Cc1cc(C(=O)N/N=C/c2cccnc2)cs1,?,17%,7%,0%,?
O=C(Nc1nc2ccccc2s1)C1CCN(C(=O)c2ccco2)CC1,-7%,0%,-14%,0%,.
CCN(CC(=O)Nc1ccc2c(c1)OCCO2)C(=O)c1ccc(Cl)cc1Cl,7.6µM*,1.4µM*,?,4µM*,.
CCCN1CCN(CCCNC(=O)c2ccc3c(c2)sc2nc(-c4ccc(OCC)cc4)cn23)CC1,11µM*,.,.,.,-94%
COc1ccc(C2=NN(CN3C(=O)C(=O)c4ccccc43)C(c3ccc(OC)cc3)C2)cc1 (stereo not drawn),?,3.5µM*,?,?,10µM*
Cc1ccc(C)c(CN2C(=O)c3ccccc3S(=O)c3ccc(C(=O)N4CCN(c5ccccn5)CC4)cc32)c1 (stereo not drawn),0%,1%,-14%,-5%,4.5µM*
CCC(=O)Nc1cccc(-c2nnc(SCC(=O)NCc3ccco3)n2C)c1,-2%,-2%,0%,-2%,2%
CN(C)CCNc1oc(-c2ccc(COc3ccc(Cl)cc3)o2)nc1C#N,4%,.,.,.,.
O=C(CNc1ccc2ccccc2c1)N/N=C/c1ccc(C(=O)O)cc1,27µM*,2%,3%,8%,12%
CCN1CCCC1Cn1c(-c2ccccc2)nc2c(N3CCOCC3)nc(C)nc21 (stereo not drawn),.,.,.,.,-7%
c1cncc(CSc2ccc(-c3ccc4c(c3)OCO4)nn2)c1,17µM*,2.8µM*,17%,3.2µM*,1%
COCCCNC(=O)c1ccc2c3c(onc13)-c1ccccc1C2=O,6µM*,0.71µM*,-11%,3.2µM*,.
Cc1sc(=NC(=O)c2ccco2)n(C)c1-c1ccc(Cl)cc1,5.4µM*,2.8µM*,11%,2.5µM*,24%
COc1cc(/C=C\C(=O)N2CCC=CC2=O)cc(OC)c1OC,.,.,.,.,-49%[20.6 µM]
O=C(NCCCc1ccccc1)c1nn(-c2ccccc2)nc1CO,-18%,.,.,.,-34%
Cc1cccc(-n2ncc3c(N)ncnc32)c1,?,?,?,?,5%
O=C(O)c1cc(-c2ccccc2)n[nH]1,-11%,0%,1%,-1%,-1%
Cn1c(-c2ccc(F)cc2)cnc1SCC(=O)N1CCCCC1,2.7µM*,0.5µM*,2.6µM*,0.56µM*,8.9µM*
Cc1ccc(CNC(=O)Cn2c(=O)n(Cc3ccccc3)c(=O)c3c2c2cc(C)ccc2n3C)cc1,-1%,.,.,.,.
CS(=O)(=O)N1CCc2cc(C(=O)Nc3cccc(F)c3)ccc21,?,.,.,.,11µM*
O=C(Nc1nc(-c2ccccn2)cs1)c1ccco1,?,10%,?,24%,-85%
CC(=O)c1ccc(NC(=O)Cn2c(=O)n(Cc3ccco3)c(=O)c3sc4ccccc4c32)cc1,-2%,.,.,.,-10%
CCc1ccc2oc(-c3ccc(OC)cc3)cc(=Nc3c(C)n(C)n(-c4ccccc4)c3=O)c2c1,8.5µM*,?,-14%,?,-104%
SMILES,FLuc counter,Rab9 prom act,ELG1 genotox,NPC1 promoter act,SMN2 splice up
CC(=O)N[C@H](Cc1c[nH]c2ccccc12)C(N)=O,.,.,.,.,-8%
C/C(=N\NC(=O)c1ccccc1)c1ccc2c(c1)OCO2,15µM*,2.8µM*,18µM*,?,27%
COc1cc(/C=C2\SC(=S)N(NC(=O)c3cccnc3)C2=O)ccc1O,17µM*,-1%,-2%,-1%,.
O=C(/C=C/c1cn(-c2ccccc2)nc1-c1ccccc1)Nc1ccc(C(=O)O)cc1,0.85µM*,?,4%,24%,.
C/C(=N\Nc1ccc([N+](=O)[O-])cc1)c1cccc(N)c1,19µM*,?,14%,?,?
COCCNC(=O)c1cc(-c2cccc(OC)c2)on1,12µM*,3.2µM*,?,3.5µM*,11µM*
O=C(Nc1ccc(CN2CCOCC2)cc1)c1ccco1,21µM*,1.4µM*,?,2µM*,.
